BoNT F protease: BoNT/F light chain protease inhibitors, primary screen, biochemical, flow cytometry, MLPCN library | Botulinum neurotoxin type F light chain protease (Clostridium botulinum) | inhibition, % at 10 µM | hit rate 0.22% among 360,000 | AID 588497, 2011 | Multiplex microsphere protease cleavage assay; in the data active = inhibition above about 35%, passing the limit was not always enough; inconclusive = no clear call, values can overlap the other calls; note: plate controls were buffer without enzyme for full effect and enzyme alone for no effect
BoNT A protease: BoNT/A light chain protease inhibitors, primary screen, biochemical, flow cytometry, MLPCN library; inhibition, % at 10 µM; multiplex microsphere protease substrate cleavage; hit rate 0.17% among 360,000; note: plate controls were buffer without enzyme for full effect and enzyme alone for no effect
PfHsp40 rescue: rescue of yeast from PfHsp40 toxicity, primary screen, S. cerevisiae, ATP luminescence. AID 504582, 2011. hit rate 0.68% among 340,000. growth rescue, % at 12.5 µM. S. cerevisiae expressing PfHsp40, growth rescue; in the data active = growth rescue above about 28%, passing the limit was not always enough; inconclusive = no clear call, values can overlap the other calls;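 note: yeast W303a lacking pdr1 and pdr3 grown in galactose medium; growth measured after three days at 30 °C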
Bead autofluor: flagged as autofluorescent in microsphere protease counterscreen; compound autofluorescence counterscreen, microsphere flow cytometry; stronger effect = higher value; fluorescence intensity (no concentration beside the values); AID 624483; hit rate 3.1% among 360,000; in the data active = fluorescence intensity above about 16000; inconclusive = no clear call, values can overlap the other calls
MazF activator: activators of E. coli MazEF toxin-antitoxin RNase, primary screen, biochemical, fluorescence, uHTS. hit rate 0.32% among 350,000. activation, % at 20 µM. FAM/BHQ RNA-DNA oligo cleavage fluorescence, 5 h. AID 504720, 2011; in the data active = activation above about 50%
Target sequence (P0AE70 whole entry, looked up): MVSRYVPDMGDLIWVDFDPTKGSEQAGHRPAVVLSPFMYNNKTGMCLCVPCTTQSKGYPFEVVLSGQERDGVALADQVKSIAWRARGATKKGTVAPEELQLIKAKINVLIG
Anthrax LF prot: Bacillus anthracis LF protease inhibitors, primary screen, biochemical, multiplex microsphere, MLPCN library; inhibition, % at 10 µM; hit rate 0.12% among 360,000; Lethal factor (Bacillus anthracis), P15917; multiplex microsphere protease cleavage assay; note: plate controls were buffer without enzyme for full effect and enzyme alone for no effect
BoNT-A LC CP2: BoNT/A light chain protease inhibitors, confirmation, biochemical, flow cytometry, cherry pick 2; multiplex microsphere protease cleavage assay; hit rate 10% among 150; inhibition, % at 10 µM; shares compounds with BoNT A protease; in the data active = inhibition above about 24%
LF protease CP2: Bacillus anthracis LF protease inhibitors, confirmation, biochemical, multiplex microsphere. shares compounds with BoNT A protease. multiplex microsphere protease cleavage assay. inhibition, % at 10 µM. hit rate 7% among 150; in the data active = inhibition above about 25%
BoNT-F LC CP2: BoNT/F light chain protease inhibitors, confirmation, biochemical, flow cytometry, cherry pick 2; AID 602336, 2012; inhibition, % at 10 µM; hit rate 7% among 150; shares compounds with BoNT A protease; multiplex microsphere protease cleavage assay; in the data active = inhibition above about 25%
The depositor's hits bear a star. Shown are actives, neighbours in structure and some others; about 4.3% of the full set was active somewhere. Cut-off read from the data, not from the text of the source, unless noted: active = inhibition above about 30%; inconclusive = no clear call, values can overlap the other calls; inactive = below that.

How did COc1ccc(-c2cc3c(c4c2ccn4C)C2CCC3C2)cc1F (stereo unspecified) do in these assays?
BoNT F protease: -6.0; BoNT A protease: 17.1; Bead autofluor: 3355; Anthrax LF prot: 16.6; BoNT-A LC CP2: 3.8; LF protease CP2: -2.5; BoNT-F LC CP2: -13.8

What do the screens show for `CC1CCN(c2ccc3c(c2)S(=O)(=O)c2cccc(C(=O)NC4CC4)c2C3=O)CC1`?
BoNT F protease: 1.1; BoNT A protease: 1.4; PfHsp40 rescue: -2.0; Bead autofluor: 3947; MazF activator: -37.2; Anthrax LF prot: -2.4; BoNT-A LC CP2: 5.4; LF protease CP2: 6.1; BoNT-F LC CP2: 13.1

How did COc1ccc(C(=O)N2CCN(S(=O)(=O)c3ccc(C)cc3)CC2)cc1S(=O)(=O)N1CCOCC1 do in these assays?
BoNT F protease: -7.0; BoNT A protease: -0.1; PfHsp40 rescue: -0.4; Bead autofluor: 4445; MazF activator: 7.3; Anthrax LF prot: -1.3

How did Cc1cc(Nc2cccc(Cl)c2)nc(-c2ccccc2O)n1 do in these assays?
BoNT F protease: -29.0; BoNT A protease: -2.6; PfHsp40 rescue: 1.0; Bead autofluor: 3979; MazF activator: 16.1; Anthrax LF prot: -13.9

Results for O=C(c1ccc(COc2ccc(Br)cc2)o1)N1N=C(C(F)F)CC1(O)C(F)F (stereo unspecified) ?
BoNT F protease: -1.8; BoNT A protease: -0.2; PfHsp40 rescue: 2.0; Bead autofluor: 2519; MazF activator: -11.9; Anthrax LF prot: -2.0

How did O=C(NC(C(=O)O)c1ccccc1)c1ccccc1 (stereo unspecified) do in these assays?
BoNT F protease: -5.1; BoNT A protease: -0.2; PfHsp40 rescue: 2.9; Bead autofluor: 4003; MazF activator: 9.5; Anthrax LF prot: -11.2

How did CN(C)c1ccc(/C=C2/C[N+](C)(C)C/C(=C/c3ccc(N(C)C)cc3)C2=O)cc1 do in these assays?
BoNT F protease: -27.3; BoNT A protease: 85.5*; PfHsp40 rescue: 0.1; Bead autofluor: 7292; MazF activator: -1.8; Anthrax LF prot: 40.9*; BoNT-A LC CP2: 47.7*; LF protease CP2: 28.4*; BoNT-F LC CP2: -3.6

How did COCCn1c(Cc2ccccc2)nnc1SCC(=O)NC(C)(C)C do in these assays?
BoNT F protease: 6.1; BoNT A protease: -0.1; PfHsp40 rescue: -0.2; Bead autofluor: 8229; MazF activator: -11.3; Anthrax LF prot: -3.4

How did COc1ccc(CC(=O)OCC(=O)c2c[nH]c3ccccc23)cc1 do in these assays?
BoNT F protease: -8.4; BoNT A protease: 52.7*; PfHsp40 rescue: 2.5; Bead autofluor: 9727; MazF activator: 2.7; Anthrax LF prot: 24.3; BoNT-A LC CP2: 14.5; LF protease CP2: 11.6; BoNT-F LC CP2: -4.0

How did Cn1ccc2c(-c3ccc(C(N)=O)cc3)cc3c(c21)C1CCC3C1 (stereo unspecified) do in these assays?
BoNT F protease: -4.7; BoNT A protease: 0.5; Bead autofluor: 6175; Anthrax LF prot: 5.5; BoNT-A LC CP2: 1.2; LF protease CP2: 1.6; BoNT-F LC CP2: 3.8

How did CCN(CC)S(=O)(=O)c1ccc(C(=O)NCc2ccc3c(c2)cc(C)n3C)cc1 do in these assays?
BoNT F protease: -97.7; BoNT A protease: 80.8*; PfHsp40 rescue: 0.3; Bead autofluor: 1295; MazF activator: -9.8; Anthrax LF prot: -83.0; BoNT-A LC CP2: 3.0; LF protease CP2: 0.4; BoNT-F LC CP2: 9.3

What do the screens show for `COc1ccc(Cl)cc1N(CC(=O)Nc1ccccc1C(=O)N1CCOCC1)S(C)(=O)=O`?
BoNT F protease: -1.7; BoNT A protease: 3.5; PfHsp40 rescue: -1.6; Bead autofluor: 4907; MazF activator: 1.3; Anthrax LF prot: 0.9

What do the screens show for `Nn1c(SCC(=O)N2CCOCC2)nnc1C1CC1`?
BoNT F protease: 0.2; BoNT A protease: 0.1; PfHsp40 rescue: 1.2; Bead autofluor: 3221; MazF activator: 2.0; Anthrax LF prot: 2.4

How did Cc1cc2ccccc2n1CCNC(=O)c1ccc(Br)o1 do in these assays?
BoNT F protease: -145.1; BoNT A protease: 66.4*; PfHsp40 rescue: -0.4; Bead autofluor: 1384; MazF activator: -29.3; Anthrax LF prot: -117.3; BoNT-A LC CP2: 21.0; LF protease CP2: 22.4; BoNT-F LC CP2: -3.0

What do the screens show for `COc1ccc(Cc2c(-c3ccc(OC)c(OC)c3)nc3cc(C)c(Br)c(C)n23)c(C)c1`?
BoNT F protease: -6.7; BoNT A protease: 0.4; Bead autofluor: 4775; Anthrax LF prot: -20.9; BoNT-A LC CP2: 2.0; LF protease CP2: -1.2; BoNT-F LC CP2: 3.5

How did Cc1ccccc1OCC(=O)OCC(=O)c1c[nH]c2ccccc12 do in these assays?
BoNT F protease: -0.1; BoNT A protease: 1.0; PfHsp40 rescue: -0.2; Bead autofluor: 8924; MazF activator: 8.6; Anthrax LF prot: -4.5; BoNT-A LC CP2: 3.1; LF protease CP2: 1.3; BoNT-F LC CP2: 9.9

How did CCC(=O)N(C1=C(NC(C)C)C(=O)c2ccccc2C1=O)C(C)C do in these assays?
BoNT F protease: 26.7; BoNT A protease: 1.2; PfHsp40 rescue: -1.2; Bead autofluor: 2104; MazF activator: 3.7; Anthrax LF prot: 0.5

Results for COCCCN1C(=O)/C(=C/c2ccc(CNS(=O)(=O)c3ccccc3)o2)C(C(=O)OC)=C1C ?
BoNT F protease: -4.3; BoNT A protease: -0.9; PfHsp40 rescue: 0.8; Bead autofluor: 4735; MazF activator: -7.2; Anthrax LF prot: -7.2

Results for CCOc1ccccc1N=Cc1c(O)n(C)c(=O)n(C)c1=O ?
BoNT F protease: -22.5; BoNT A protease: -2.0; PfHsp40 rescue: 0.1; Bead autofluor: 4297; MazF activator: 7.4; Anthrax LF prot: -17.9

Results for CC1CCN(c2ccc3c(c2)S(=O)(=O)c2cccc(C(=O)NC[C@@H]4CCCO4)c2C3=O)CC1 ?
BoNT F protease: -5.5; BoNT A protease: 2.1; PfHsp40 rescue: -2.3; Bead autofluor: 3805; MazF activator: -42.5; Anthrax LF prot: 4.2; BoNT-A LC CP2: 2.0; LF protease CP2: 0.8; BoNT-F LC CP2: 5.4

How did Cn1ccc2c(-c3ccc(F)cc3)cc3c(c21)C1CCC3C1 (stereo unspecified) do in these assays?
BoNT F protease: -12.4; BoNT A protease: 6.3; Bead autofluor: 5633; Anthrax LF prot: 5.0; BoNT-A LC CP2: 3.7; LF protease CP2: 1.2; BoNT-F LC CP2: -2.1

Screens: PubChem, several laboratories
